# Experimental data: article PMC7862700, “An all-to-all approach to the identification of sequence-specific readers for epigenetic DNA modifications on cytosine”
# What was measured:
# Experiment in all cases: DAPPL (digital affinity profiling via proximity ligation, sequencing); 10 mM Tris-HCl pH 7.5, 50 mM NaCl, 1 mM DTT, 4% glycerol, room temperature, 30 min; GST-TFs on glutathione beads, 16-mer random dsDNA library, 0.1% formaldehyde crosslink after washing; high values mean tight binding
# Conditions in all cases: protein: recombinant; tags: N-terminal GST; dsDNA, one strand shown
# ETV2 = target: T1, ETV2 (Homo sapiens, UniProt O00321 1-342)
# T1 sequence: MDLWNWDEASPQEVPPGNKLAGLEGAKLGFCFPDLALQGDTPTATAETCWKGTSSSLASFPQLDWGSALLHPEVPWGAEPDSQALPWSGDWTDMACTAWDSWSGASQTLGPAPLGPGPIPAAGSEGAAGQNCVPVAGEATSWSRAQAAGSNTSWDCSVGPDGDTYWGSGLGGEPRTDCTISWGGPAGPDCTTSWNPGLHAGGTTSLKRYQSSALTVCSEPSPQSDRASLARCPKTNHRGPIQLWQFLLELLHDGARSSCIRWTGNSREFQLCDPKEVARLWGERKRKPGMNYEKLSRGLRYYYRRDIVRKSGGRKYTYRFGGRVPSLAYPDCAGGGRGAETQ
# In short: (§1)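 Yeast served to express human transcription factors as GST fusions, which were then captured on glutathione beads and labelled with DNA barcodes. Pooled with a tag-only sample, they were incubated with 200 nmole of a 16-mer random double-stranded DNA library for 30 min at room temperature in Tris/NaCl/DTT/glycerol buffer, washed, crosslinked with 0.1% formaldehyde, ligated by proximity, amplified by PCR and sequenced. Dividing each hexamer's read frequency for a factor by its frequency for the tag-only sample gives the binding signal.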
# ELK4 = target: T2, ELK4 (Homo sapiens, UniProt P28324-2 1-405)
# T2 sequence: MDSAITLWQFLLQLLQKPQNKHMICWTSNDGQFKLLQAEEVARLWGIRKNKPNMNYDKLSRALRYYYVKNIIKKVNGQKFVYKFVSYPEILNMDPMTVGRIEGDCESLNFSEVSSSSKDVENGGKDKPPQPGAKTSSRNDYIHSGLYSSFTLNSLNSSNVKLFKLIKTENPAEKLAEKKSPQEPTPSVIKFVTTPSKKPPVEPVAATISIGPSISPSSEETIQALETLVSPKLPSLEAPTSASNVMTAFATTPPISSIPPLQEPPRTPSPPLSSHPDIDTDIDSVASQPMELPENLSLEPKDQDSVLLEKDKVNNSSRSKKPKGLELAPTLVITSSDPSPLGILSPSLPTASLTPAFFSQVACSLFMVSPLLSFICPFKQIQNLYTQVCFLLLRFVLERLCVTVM
# In short: as §1
# ETV3L = target: T3, ETV3L (Homo sapiens, UniProt Q6ZN32 1-361)
# T3 sequence: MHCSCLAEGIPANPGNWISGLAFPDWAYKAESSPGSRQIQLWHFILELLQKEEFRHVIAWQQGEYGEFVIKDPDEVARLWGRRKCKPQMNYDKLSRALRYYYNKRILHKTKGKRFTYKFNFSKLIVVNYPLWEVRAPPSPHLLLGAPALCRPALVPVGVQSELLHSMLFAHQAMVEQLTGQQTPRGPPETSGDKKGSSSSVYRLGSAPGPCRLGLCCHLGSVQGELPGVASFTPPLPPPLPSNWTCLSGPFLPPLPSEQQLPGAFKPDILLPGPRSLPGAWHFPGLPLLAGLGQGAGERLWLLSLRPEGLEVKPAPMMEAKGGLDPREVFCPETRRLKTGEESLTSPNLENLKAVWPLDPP
# In short: as §1
# ELF3 = target: T4, ELF3 (Homo sapiens, UniProt P78545 1-371)
# T4 sequence: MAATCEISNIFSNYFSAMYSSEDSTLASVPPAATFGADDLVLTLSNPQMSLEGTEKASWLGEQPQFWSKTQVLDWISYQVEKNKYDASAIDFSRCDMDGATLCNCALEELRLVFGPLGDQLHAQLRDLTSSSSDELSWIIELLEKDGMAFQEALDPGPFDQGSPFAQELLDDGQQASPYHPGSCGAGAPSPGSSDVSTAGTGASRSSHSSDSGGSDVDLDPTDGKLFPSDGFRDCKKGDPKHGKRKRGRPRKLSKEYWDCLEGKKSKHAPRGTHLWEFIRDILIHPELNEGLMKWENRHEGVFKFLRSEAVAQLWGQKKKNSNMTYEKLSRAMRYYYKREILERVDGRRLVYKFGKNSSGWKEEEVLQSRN
# In short: as §1
# SPDEF = target: T5, SPDEF (Homo sapiens, UniProt O95238 1-335)
# T5 sequence: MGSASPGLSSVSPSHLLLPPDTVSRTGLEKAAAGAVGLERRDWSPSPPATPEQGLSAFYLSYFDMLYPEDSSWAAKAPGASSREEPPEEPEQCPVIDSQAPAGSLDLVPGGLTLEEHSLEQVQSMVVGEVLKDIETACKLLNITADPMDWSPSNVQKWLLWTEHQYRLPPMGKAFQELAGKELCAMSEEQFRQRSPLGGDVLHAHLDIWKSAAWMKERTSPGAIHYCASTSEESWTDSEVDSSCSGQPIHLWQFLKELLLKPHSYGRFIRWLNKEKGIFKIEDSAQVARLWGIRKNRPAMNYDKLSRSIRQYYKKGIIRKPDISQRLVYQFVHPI
# In short: as §1
# EHF = target: T6, EHF (Homo sapiens, UniProt Q9NZC4 1-300)
# T6 sequence: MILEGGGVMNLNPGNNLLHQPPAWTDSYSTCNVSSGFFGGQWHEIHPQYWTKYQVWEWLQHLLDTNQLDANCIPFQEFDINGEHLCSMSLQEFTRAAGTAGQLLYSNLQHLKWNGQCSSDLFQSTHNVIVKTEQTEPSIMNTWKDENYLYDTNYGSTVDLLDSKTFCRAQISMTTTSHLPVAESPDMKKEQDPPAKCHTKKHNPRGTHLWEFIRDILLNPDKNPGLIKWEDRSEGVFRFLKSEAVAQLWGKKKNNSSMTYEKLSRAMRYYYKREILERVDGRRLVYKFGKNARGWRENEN
# In short: as §1
# SPIB = SPIB (Homo sapiens, UniProt Q01892 1-262)
# Chain of SPIB (Q01892 whole entry): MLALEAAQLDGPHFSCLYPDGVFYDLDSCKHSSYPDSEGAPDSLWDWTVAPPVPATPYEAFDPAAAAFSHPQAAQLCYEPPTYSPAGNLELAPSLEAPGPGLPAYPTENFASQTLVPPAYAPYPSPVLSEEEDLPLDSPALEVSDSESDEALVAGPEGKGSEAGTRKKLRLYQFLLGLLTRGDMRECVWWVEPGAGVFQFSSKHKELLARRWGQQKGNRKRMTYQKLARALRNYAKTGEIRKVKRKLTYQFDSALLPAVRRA
# In short: as §1
# FEV = target: T7, FEV (Homo sapiens, UniProt Q99581 1-238)
# T7 sequence: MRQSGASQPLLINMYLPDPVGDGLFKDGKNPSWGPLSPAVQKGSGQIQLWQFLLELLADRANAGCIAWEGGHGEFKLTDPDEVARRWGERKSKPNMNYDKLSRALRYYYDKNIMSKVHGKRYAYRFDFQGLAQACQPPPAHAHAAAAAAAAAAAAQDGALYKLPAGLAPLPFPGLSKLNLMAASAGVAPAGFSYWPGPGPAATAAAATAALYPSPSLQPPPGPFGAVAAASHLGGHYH
# In short: as §1
# CRX = CRX (Homo sapiens, UniProt O43186 1-299)
# Chain of CRX (O43186 whole entry): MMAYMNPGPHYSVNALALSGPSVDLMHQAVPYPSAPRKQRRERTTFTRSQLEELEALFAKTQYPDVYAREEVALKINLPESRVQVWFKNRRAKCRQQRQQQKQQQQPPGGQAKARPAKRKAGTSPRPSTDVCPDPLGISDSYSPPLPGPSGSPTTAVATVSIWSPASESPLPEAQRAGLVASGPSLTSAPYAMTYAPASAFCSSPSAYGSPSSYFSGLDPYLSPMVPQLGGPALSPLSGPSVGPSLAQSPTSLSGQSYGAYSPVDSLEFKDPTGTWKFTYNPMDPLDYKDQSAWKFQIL
# In short: as §1
# ELK3 = target: T8, ELK3 (Homo sapiens, UniProt P41970 1-407)
# T8 sequence: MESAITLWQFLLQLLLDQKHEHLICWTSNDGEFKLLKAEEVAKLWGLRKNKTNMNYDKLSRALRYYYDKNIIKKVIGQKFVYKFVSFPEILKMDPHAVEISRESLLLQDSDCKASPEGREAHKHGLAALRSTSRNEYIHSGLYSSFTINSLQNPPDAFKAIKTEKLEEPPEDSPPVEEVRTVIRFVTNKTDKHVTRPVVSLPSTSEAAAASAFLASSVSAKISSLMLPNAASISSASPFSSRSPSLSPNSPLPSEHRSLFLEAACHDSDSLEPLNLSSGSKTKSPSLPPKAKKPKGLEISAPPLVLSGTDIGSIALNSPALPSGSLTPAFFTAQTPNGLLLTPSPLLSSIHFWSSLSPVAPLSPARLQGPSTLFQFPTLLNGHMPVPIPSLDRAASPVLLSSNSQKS
# In short: as §1
sequence,measurement,setting,value
CTGGGA,binding signal,ETV2,"1.01 fold enrichment (6-mer frequency, TF over GST control)"
GTTGTG,binding signal,ELK4,"1.07 fold enrichment (6-mer frequency, TF over GST control)"
same,binding signal,ETV3L,"1.02 fold enrichment (6-mer frequency, TF over GST control)"
CCGTTA,binding signal,ETV2,"1.05 fold enrichment (6-mer frequency, TF over GST control)"
same,binding signal,ELF3,"1.01 fold enrichment (6-mer frequency, TF over GST control)"
same,binding signal,SPDEF,"1.04 fold enrichment (6-mer frequency, TF over GST control)"
TAGTCA,binding signal,ELF3,"1.07 fold enrichment (6-mer frequency, TF over GST control)"
CATCGT,binding signal,EHF,"1 fold enrichment (6-mer frequency, TF over GST control)"
same,binding signal,SPIB,"1.05 fold enrichment (6-mer frequency, TF over GST control)"
same,binding signal,ETV2,"1.01 fold enrichment (6-mer frequency, TF over GST control)"
AGCCCA,binding signal,FEV,"1.01 fold enrichment (6-mer frequency, TF over GST control)"
same,binding signal,ETV2,"1.04 fold enrichment (6-mer frequency, TF over GST control)"
same,binding signal,ELF3,"1.04 fold enrichment (6-mer frequency, TF over GST control)"
same,binding signal,CRX,"1.05 fold enrichment (6-mer frequency, TF over GST control)"
GGCATA,binding signal,ETV2,"1.05 fold enrichment (6-mer frequency, TF over GST control)"
TGGGCG,binding signal,ELK3,"1.01 fold enrichment (6-mer frequency, TF over GST control)"
same,binding signal,ETV2,"1 fold enrichment (6-mer frequency, TF over GST control)"
GAAAGC,binding signal,ELF3,"1.06 fold enrichment (6-mer frequency, TF over GST control)"
AAGGTC,binding signal,EHF,"1.08 fold enrichment (6-mer frequency, TF over GST control)"
same,binding signal,ETV2,"1.06 fold enrichment (6-mer frequency, TF over GST control)"
